Cruzain Triton: blocks cruzain activity in presence of Triton detergent. P25779. purified cruzain, Z-FR-AMC fluorescence, 0.01% Triton. Potency, µM, inactives show max response, negative = inhibition, usual class: inhibitors. 0.43% of 200,000 active. AID 1478;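 further: plate controls were neutral wells for no effect and buffer without enzyme for full effect; nearly all actives have a fitted effect of over 40% in size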
Target sequence (P25779 123-467 limits assumed): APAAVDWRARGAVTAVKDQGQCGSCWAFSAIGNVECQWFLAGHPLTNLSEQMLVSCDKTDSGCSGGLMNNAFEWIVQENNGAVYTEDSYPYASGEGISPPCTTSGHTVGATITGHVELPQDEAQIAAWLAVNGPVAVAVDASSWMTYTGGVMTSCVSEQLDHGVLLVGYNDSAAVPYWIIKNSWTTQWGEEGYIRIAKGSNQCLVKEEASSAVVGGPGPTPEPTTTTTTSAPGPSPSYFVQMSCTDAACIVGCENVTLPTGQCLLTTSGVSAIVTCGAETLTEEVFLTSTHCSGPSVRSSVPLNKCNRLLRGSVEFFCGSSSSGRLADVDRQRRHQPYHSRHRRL
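Cruzain (1.5 nM) preincubated 15 min at RT with compound in 100 mM sodium acetate pH 5.5, 5 mM DTT, 0.01% Triton X-100. Reaction started with 2 uM Z-FR-AMC; AMC fluorescence (ex 360/em 450 nm) change over 60 s gave rate.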
Cruzain inh noDet: inhibitors of Trypanosoma cruzi cruzain without detergent | 2.3% of 200,000 active | P25779 | AID 1476 | purified cruzain, Z-FR-AMC fluorescence, no detergent | Potency, µM, for inactives: max response, negative = inhibition, actives largely listed as inhibitors;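 further: plate controls were enzyme without inhibitor for no effect and buffer without enzyme for full effect; nearly all actives have a fitted effect of over 40% in size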
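Purified cruzain at 1.5 nM, pre-incubated 15 min with compound at room temperature in 100 mM sodium acetate pH 5.5, 5 mM DTT, 0.00005% Triton X-100. Reaction started with 2 uM Z-FR-AMC; AMC fluorescence increase over 60 s gives rate.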
* hit, by the source's call; ? = inconclusive. Most compounds without a hit are left out; they make up all but 2.5% or so of the library. The call rests on the fitted dose curve; in most records, active means well fitted curve in the direction sought with a large enough effect; inconclusive means small, poorly fitted or top-dose-only effect, or another doubt; inactive means no such curve, though single readings can be large; an effect the other way counts as inactive or inconclusive. Potency means the concentration at half of the fitted maximal effect.

SMILES	Cruzain Triton	Cruzain inh noDet
O=S(=O)(c1ccc(-c2csc(Nc3ccc(Br)cc3)n2)cc1)N1CCCC1	-1.9%	31.6µM*
O=C(Nc1ccc(Cl)c(Cl)c1)c1cc(S(=O)(=O)N2CCN(c3cccc(Cl)c3)CC2)ccc1F	0.5%	3.16µM*
CN(C)c1ccc(-c2nc3cnccn3c2Nc2cccc(C(F)(F)F)c2)cc1	-8.2%	0.1%
Cc1cccc(N2CCN(C(=O)c3c4c(nc5ccccc35)C(=O)N(C3CCCCC3)C4)CC2)c1C	-2.8%	0.7%
CCOc1ccc(C(=O)/C=C/c2cn(CC(O)CN3CCc4ccccc43)c3ccccc23)cc1 (configuration not stated)	-2.8%	6.31µM*
CCCc1nc2ccccc2c(=O)n1-c1cccc(OC)c1	1.1%	1.1%
Cc1ccccc1Cn1c(CCCNC(=O)C2CCCCC2)nc2ccccc21	-7.7%	-5.7%
O=C(Nc1ccc(N2CCCC2)c(Cl)c1)c1cccc(-c2cc3ccccc3oc2=O)c1	-2.1%	3.98µM*
COc1ccc(C)cc1NC(=O)C(OC(=O)CNC(=O)c1cccc(F)c1)c1ccccc1 (configuration not stated)	?	12.6µM*
O=C(C1COc2ccccc2O1)N1CCn2c(nc3ccccc32)C1 (configuration not stated)	-29.6%	12.6µM*
NS(=O)(=O)c1ccc(CCN2C(=O)/C(=C\c3ccc(Cl)cc3)SC2=S)cc1	-2.0%	25.1µM*
CCOc1ccccc1C(=O)N1CC(=O)Nc2ccc(Cl)cc2C1c1ccccc1 (configuration not stated)	-5.1%	5.1%
COc1ccc(N(CC(=O)Nc2ccc3c(c2)OCO3)S(=O)(=O)c2ccc(F)cc2)cc1	-5.2%	20µM*
Cc1ccc(NC(=O)CN2C(=O)CC(c3ccc(C)c(C)c3)=Nc3ccccc32)cc1	-4.5%	-12.0%
O=C1c2ccccc2C(=O)N1c1cccc(-c2csc(Nc3ccc4c(c3)OCO4)n2)c1	-0.3%	5.01µM*
COc1ccc(OC)c(C2C=C(C34CC5CC(CC(C5)C3)C4)NC(=S)N2)c1 (configuration not stated)	-2.1%	25.1µM*
COc1ccc(C(C)NC(=O)c2ccccc2)cc1 (configuration not stated)	-1.3%	-3.2%
CC1CCN(S(=O)(=O)c2ccc3[nH]ccc3c2)CC1	-0.4%	-0.9%
CCc1cnc2c(c1SCC(=O)c1ccc(OC)cc1)c(=O)n(C)c(=O)n2C	-5.5%	?
C[C@H](CC(C#N)(c1ccccc1)c1ccccc1)N1CCCCC1	-1.4%	9.0%
Cc1ccc(CN2CCSc3ccc(C(=O)Nc4ccc(Cl)cc4)cc32)cc1	-4.7%	7.94µM*
CCc1ccccc1NC(=O)c1ccc2[nH]c(C)c(C)c2c1	2.3%	4.7%
CC(C)OC(=O)c1cc2ccccc2[nH]1	-4.7%	-10.2%
CCOc1ccc(NC(=O)c2c(Nc3ccccc3C)sc(C(=O)c3ccc(Cl)cc3)c2N)cc1	-6.7%	-26.8%
C/C(=N\Nc1nnc(-c2ccccc2)c(-c2ccccc2)n1)c1cccc([N+](=O)[O-])c1	-5.6%	?
SMILES	Cruzain Triton	Cruzain inh noDet
CCCCC/C=C\C/C=C\C/C=C\CCCCCCC(=O)NCCCC(=O)O	-1.5%	-3.1%
CCCn1ccc2c(OCC(=O)NCc3ccc(C)cc3)cccc2c1=O	-3.8%	-10.6%
CC1=N[C@@](C)(COC(=O)[C@]2(C)N[C@](C)(CO)CO2)COC1=O	3.1%	6.9%
N#Cc1c(NC(=O)C(F)(F)F)sc2c3c(=O)c4ccccc4c(=O)c=3oc3ccccc3c12	4.9%	-14.1%
CC(=O)O/C(=C1/C[C@H]2[C@@H]3CC=C4C[C@@H](OC(C)=O)CC[C@]4(C)[C@@H]3CC[C@]2(C)C1=O)C(F)(F)F	1.7%	-1.5%
O=C(NCc1ccccc1)c1ccc2nccnc2c1	1.3%	9.6%
CCCC(=O)Nc1ccc(Nc2ccccc2)cc1	-4.0%	13.0%
Cc1ccc(NC(=O)c2ccc(F)c(S(=O)(=O)NCCc3ccccc3)c2)cc1F	-1.7%	-11.6%
COc1cccc(/C=N/NC(=O)c2ccc(CN3c4cccc5cccc(c45)S3(=O)=O)cc2)c1	-5.9%	20µM*
CCOC(=O)c1ccc(N2CCN(c3cc(C)ccc3C)CC2)c(NC(=O)Nc2ccccc2)c1	0.0%	7.94µM*
CN(C)c1ccc(C(CNC(=O)c2ccccc2Cl)N2CCc3ccccc32)cc1 (configuration not stated)	-16.9%	31.6µM*
COc1ccc(-c2nc(NC(=O)c3ccc(OCC(=O)N4CCOCC4)c(OC)c3)sc2C)cc1	-9.8%	?
Cc1ccc2c(c1)c(=O)c1c3n2CCN(C(=O)CCl)C3CC1 (configuration not stated)	15.8µM*	-21.6%
CCc1ccc(CNC(=O)c2ccc3c(c2)c(C)c(C)n3Cc2ccccc2)cc1	1.8%	31.6µM*
COc1cccc(NC(=O)CCc2nc(-c3cc(OC)c(OC)c(OC)c3)no2)c1	-10.6%	?
CCc1ccc(S(=O)(=O)N(C(C)=O)c2ccc3oc4c(c3c2)CCCC4)cc1	-4.9%	-8.2%
COc1ccc(/C=C/C(=O)Oc2cccc(/C=N/NC(=O)COc3c(C)cccc3C)c2)cc1	6.9%	15.8µM*
COc1ccc(-c2nc(-c3ccccc3)oc2Nc2ccccc2C)cc1	-1.2%	-12.7%
O=C(COc1ccc(Cl)cc1)Nc1nc(-c2ccc(S(=O)(=O)N3CCOCC3)cc2)cs1	-1.7%	?
COc1ccc(C(=O)NNC(=O)c2cc3cc([N+](=O)[O-])ccc3oc2=O)cc1OC	-1.1%	1.1%
COc1ccc(C(=O)Nc2cccc(-c3cc4ccccc4oc3=O)c2)cc1[N+](=O)[O-]	-8.6%	10µM*
Cc1ccc(C2C(/C=C3/SC(=S)NC3=O)=C(c3cccs3)Oc3ccccc32)cc1 (configuration not stated)	-2.4%	7.94µM*
O=C(COc1cccc(Cl)c1)N1CCC(c2nc3ccccc3s2)CC1	-8.7%	?
Cc1c(C(N)=O)nnn1-c1ccc(Br)cc1	-2.3%	2.3%
Oc1ccc(Cl)cc1-c1cc(-c2ccccc2Cl)[nH]n1	-11.8%	?
SMILES	Cruzain Triton	Cruzain inh noDet
COC(=O)c1ccc(C23CC4(C2)[C@H](CN(Cc2ccc(-c5ccccc5)cc2)[C@@H]4c2ccccc2)C3c2ccc(Cl)nc2)cc1 (some centres not stated)	3.2%	15.8µM*
Cc1ccc(-c2nnn(CC(=O)N3c4ccccc4CCc4ccccc43)n2)cc1	-3.7%	?
COC(=O)c1ccc(NC(=O)CC2C(=O)N(c3cccc(OC)c3)C(=O)N2Cc2ccco2)cc1 (configuration not stated)	-5.0%	-10.8%
O=C(c1cccc(N2C(=O)C3CC=CCC3C2=O)c1)N1CCCCCC1 (configuration not stated)	6.2%	3.3%
CC(C)c1ccc(OCc2cc(=O)n3c(-c4ccccc4)csc3n2)cc1	-4.3%	-14.0%
COc1cc(NC(=O)C2CCN(S(=O)(=O)c3c(C)noc3/C=C/c3c(C)cc(C)cc3C)CC2)cc(OC)c1	-1.4%	6.2%
CCOc1ccc(/C=C/c2nc(C#N)c(N3CCCCCC3)o2)cc1	-2.6%	-20.7%
COC(=O)c1c(C)oc2ccc(N(C(=O)c3ccncc3)S(=O)(=O)c3cc(C)c(C)cc3C)cc12	-5.6%	2.0%
CS(=O)(=O)N1CCCc2cc(C(=O)Nc3cccc(C(F)(F)F)c3)ccc21	-8.2%	?
CC(=O)NCCC(=O)Nc1nc(-c2cccs2)c(-c2cccs2)s1	-6.4%	?
Nc1nc(-c2ccccc2)cc(-c2ccccc2O)n1	-11.6%	-16.6%
Cc1ccc2c(c1)c1c(c(=O)n(-c3ccccc3C)c(=O)n1CC(=O)NCCC1=CCCCC1)n2C	-2.0%	-1.6%
Cc1ccc(NS(=O)(=O)c2cc(NC(=O)c3cc4c(s3)CCCC4)ccc2C)c(C)c1	-0.4%	31.6µM*
COc1ccc(C(=O)CSc2nnc(-c3cc(C)on3)o2)cc1	-4.9%	-16.2%
